Assay results reported in PubChem BioAssay (NCATS).
Results filed as inconclusive are left out. Values without a mark were called inactive. Active and inactive are the calls of the source. Calls come from the whole dose curve; as a rule, active = well fitted cell-killing curve with a large enough effect; inconclusive = small, poorly fitted or top-dose-only effect, or effect the other way; inactive = flat fitted curve, though single readings scatter.

System: Tov112D
Experiment: Primary qHTS to identify gynecologic anti-cancer compounds using libraries of approved drugs and bioactive compounds (AID 1345084); note: nearly all actives have a fitted effect of over 55% in size
Conditions: Gynecologic cancer cell panel viability, ATPlite luminescence, 48 h; series mostly up to 57.5 µM; activity change, negative = cytotoxicity: at the top concentration
In short: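 Five-point cytotoxicity, 48 h drug exposure at 37 C, 5% CO2, on cells seeded 16 h beforehand. ATP content read by ATPlite luminescence.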
% is set by controls: 0 for no effect and ±100 for the full control effect; potency is the fitted concentration of half-maximal effect.

SMILES | activity change, negative = cytotoxicity | Potency
CCC(=O)NS(=O)(=O)c1ccc(-c2c(-c3ccccc3)noc2C)cc1 | -2.2% | 
O=C(O)C[C@@H](NC(=O)c1cc(-c2ccc(-c3ccncc3)cc2)cs1)c1ccccc1 | -12.7% | 
CC(C)Nc1cc(-c2c[nH]c(C(=O)N[C@H](CO)c3cccc(Cl)c3)c2)c(Cl)cn1 | -15.8% | 
CC1(C)O[C@]23C[C@H]1C[C@H](OC(=O)c1ccoc1)[C@]2(C)[C@@H](OC(=O)c1ccoc1)CCC3(C)O (stereo partly specified) | -2.29% [at 25.3 µM] | 
CCCn1cnc2c(NCc3ccccc3)nc(N[C@H](CC)CO)nc21 | 7.29% | 
C=C[C@@]1(C)CC(=O)C2[C@](C)(O1)[C@@H](OC(C)=O)[C@@H](O)[C@H]1C(C)(C)CCC[C@]21C (stereo partly specified) | 4.2% [at 11.6 µM] | 
CC[C@H]1OC(=O)C[C@@H](O)[C@H](C)[C@@H](O[C@@H]2O[C@H](C)[C@@H](O)[C@H](N(C)C)[C@H]2O)[C@@H](CCN2C[C@H](C)C[C@H](C)C2)C[C@@H](C)C(=O)/C=C/C(C)=C/[C@@H]1CO[C@@H]1O[C@H](C)[C@@H](O)[C@@H](OC)[C@H]1OC | 21.4% | 
O=C1NC(=Nc2ccccc2F)S/C1=C\c1ccc(C(=O)O)cc1 | 15.3% | 
COc1cc(C(O)C(CO)Oc2ccc(CCCO[C@@H]3O[C@@H](C)[C@H](O)[C@@H](O)[C@H]3O)cc2OC)ccc1O (stereo partly specified) | 4.6% [at 25.3 µM] | 
CC12CCC3c4ccc(O)cc4CCC3C1CCC2OC1OC(C(=O)O)C(O)C(O)C1O (stereo unspecified) | 11% | 
CC1CCC2(C(=O)OC3OC(COC4OC(CO)C(O)C(O)C4O)C(O)C(O)C3O)CCC3(C)C(=CCC4C5(C)CCC(O)C(C)(C(=O)O)C5CCC43C)C2C1(C)O (stereo unspecified) | -8.14% [at 11.6 µM] | 
Cc1cc(N2CCCCC2)nc2ccccc12 | 6.11% | 
FC(F)(F)c1cc(C(F)(F)F)c2ccc3nc(-c4nnco4)cn3c2n1 | 12.1% | 
Oc1ccc([C@H]2COc3cc(O)ccc3C2)cc1 | 6.07% | 
C[C@]12C=CC(=O)C=C1CC[C@@H]1[C@@H]2[C@@H](O)C[C@@]2(C)[C@H]1CC[C@]2(O)C(=O)COC(=O)CCC(=O)O | 9.54% | 
CC(=O)NCCCCn1c2c(c3ccccc31)C(=O)NCC2 | 1.93% | 
CC(C)CC(=O)n1cc(C(N)=O)c(=O)cc1C(O)c1ccccc1 (stereo unspecified) | -1.72% [at 38.5 µM] | 
COc1ccc(C2=CC(=O)OC2Cc2ccc(O)cc2)c(O)c1 (stereo unspecified) | 1.06% [at 38.5 µM] | 

SMILES | activity change, negative = cytotoxicity | Potency
CCC[C@@H]1C[C@@H](C(=O)N[C@@H]([C@H]2O[C@H](SC)[C@H](OP(=O)(O)O)[C@@H](O)[C@H]2O)[C@H](C)Cl)N(C)C1 | -0.27% [at 25.3 µM] | 
O=C1N(CC2CCCCN2)CCN1c1ccccc1 (stereo unspecified) | 7.52% | 
COc1ccc(C[C@H](N)C(=O)N[C@H]2[C@@H](O)[C@H](n3cnc4c(N(C)C)ncnc43)O[C@@H]2CO)cc1 |  | 2000 nM (active)
Cc1ccc(Sc2cncc3sc(C(N)=O)cc23)cc1 | 33.2% | 
Nc1c(Br)cc(Br)cc1CNC1CCC(O)CC1 (stereo unspecified) | -13.3% | 
CCC(=O)O[C@]1(C(=O)CCl)[C@@H](C)C[C@H]2[C@@H]3C[C@H](F)C4=CC(=O)C=C[C@]4(C)[C@@]3(F)[C@@H](O)C[C@@]21C | -0.676% | 
Cn1c(=O)cc(N2CCCC(N)C2)n(Cc2ccccc2C#N)c1=O (stereo unspecified) | 15.5% | 
COc1ccc(C(OC2OC(CO)C(O)C(O)C2O)C(C)O)cc1 (stereo unspecified) | 7.57% [at 38.5 µM] | 
CC1=C(C)C(=O)OC(C(C)C2C(O)CC3C4C5OC5C5(O)CC(OC6OC(CO)C(O)C(O)C6O)CC(O)C5(C)C4CCC32C)C1 (stereo unspecified) | -5.32% [at 25.3 µM] | 
C[C@@H]1C[C@H]2[C@@H]3CCC4=CC(=O)C=C[C@]4(C)[C@@]3(F)[C@@H](O)C[C@]2(C)[C@@]1(O)C(=O)COP(=O)(O)O | 6.16% | 
CC(=O)c1cnc2ccc(-c3cc(Cl)c(O)c(Cl)c3)nc2c1NC1CCC(CN(C)C)CC1 (stereo unspecified) |  | 447 nM (active)
CC1CCC23COC(=O)C2=CC(O)CC3C1(C)CCC1=CC(=O)OC1O (stereo unspecified) | 0.135% [at 38.5 µM] | 
COc1cc(N2CCC(N(C)C)CC2)ccc1Nc1ncc(Cl)c(Nc2ccccc2P(C)(C)=O)n1 |  | 10000 nM (active)
CC1=C2[C@@H]([C@H](C)CC[C@H]2/C=C(\C)C(=O)O)[C@H](O)C1 | -6.14% | 
C#C[C@]1(O)CC[C@H]2[C@@H]3CCC4=C/C(=N/O)CC[C@@H]4[C@H]3CC[C@@]21CC | 6.35% | 
CC(C)[C@H]1CCC(CO)=C[C@@H]1/C=C(\CO)C(=O)O | -2.83% | 
CC(=O)OC(C)OC(=O)C(C)c1ccc(-c2ccccc2)c(F)c1 (stereo unspecified) | 8.45% | 
CC1(C)CCCC2(C)C(CO)C3CCC2C31 (stereo unspecified) | 5.08% | 
